# Bioassay records from PubChem BioAssay.
# aSyn 5UTR inh = 5' untranslated region of α-synuclein, MLPCN primary screen. alpha-synuclein 5'UTR reporter, inhibitor activity. inhibition, % (tested at 7.5 µM). 300,000 compounds, 0.82% hits; in the data active = inhibition above about 60%; inconclusive = no clear call, values can overlap the other calls;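 also: H4 neuroglioblastoma cells stably carrying SNCA 5'UTR luciferase fusion; 0% = DMSO wells and 100% = positive control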
# BaF3 tox = reduces parental Ba/F3 cell viability, JAK2V617F counter-screen. 220,000 compounds, 1.1% hits. CellTiter-Glo ATP luminescence. inhibition, % at 5.6 µM;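 active = inhibition above a per-campaign cutoff, the mean inhibition of all tested compounds plus 3 SD, cut at about 27% in these data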;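 also: 0% = DMSO wells and 100% = JAK Inhibitor I control wells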
# APP transl inh = APP translation inhibition; SH-SY5Y APP 5'UTR-luciferase reporter, luminescence; inhibition, % at 2 µM; 190,000 compounds, 0.82% hits;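 active = inhibition above a set limit, derived from the sample mean plus 3 SD, cut at about 45% in these data; inconclusive = one replicate passes the limit while the other fails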
# IEC-6 cytotox = kills IEC-6 intestinal cells in KLF5 counter-screen; IEC-6 cytotoxicity, luminescence viability; inhibition, % at 5 µM; 290,000 compounds, 0.78% hits; AID 1825;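 also: 0% = plate median of test compound wells and 100% = cytotoxic reference compound wells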
# KLF5 inh = inhibitors of KLF5 expression; DLD-1 KLF5 promoter-luciferase reporter, luminescence; inhibition, % at 5 µM; 290,000 compounds, 0.23% hits; AID 1700;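 active = inhibition above a per-plate limit of that plate's mean compound inhibition plus 3 SD, cut at about 60% in these data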;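 also: 0% = DMSO wells and 100% = LY294002 at 200 µM; higher means less KLF5 promoter-driven luciferase light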
# Ba/F3 V617F tox = loss of viability in JAK2V617F-driven Ba/F3 cells | inhibition, % at 5.6 µM | Ba/F3 EpoR-JAK2V617F viability, ATP luminescence | AID 1446 | 220,000 compounds, 1.1% hits;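 active = inhibition above the campaign mean plus 3 SD over all tested compounds, cut at about 24% in these data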;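 also: cytokine-independent growth of Ba/F3 cells driven by EpoR plus mutant JAK2; 0% = DMSO-treated cells and 100% = JAK inhibitor I control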
# IEC-6 tox confirm = IEC-6 cytotoxicity, confirmation assay; 1,900 compounds, 63% hits; shares compounds with IEC-6 cytotox; IEC-6 rat intestinal epithelial viability, luminescence; inhibition, % at 5 µM; AID 1907;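 also: 0% = vehicle and 100% = reference cytotoxic drug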
# * = called active by the depositor; ? = inconclusive; / = not tested or not shown. Hits are enriched below; roughly 2.2% of the tested compounds scored in any of these assays. Rule as the data show it, unless noted: active = inhibition above about 22%; inactive = the rest.
SMILES,aSyn 5UTR inh,BaF3 tox,APP transl inh,IEC-6 cytotox,KLF5 inh,Ba/F3 V617F tox,IEC-6 tox confirm
O=C(COC(=O)c1ccccc1SCC(=O)N1CCCC1)NCc1ccccc1,-4,/,/,/,/,/,/
Cc1ccccc1Cn1c(C(=O)OC(C)C)cc2c1ccn2C,13,0,-2,10,-11,0,/
CC(=O)Nc1nc(NC(=O)/C=C/c2ccccc2)n(-c2ccccc2)n1,79*,10,11,24*,27,5,17
Oc1ccccc1-c1cc(C(F)(F)C(F)F)nc(-c2ccccc2)n1,/,0,-1,-8,1,-1,/
O=C(CSc1ccccc1)N1CCN(c2ccc(F)cc2)CC1,-23,/,/,/,/,/,/
CCOc1ccc(-c2cc(C(=O)N/N=C/c3cccnc3)c3ccccc3n2)cc1,16,/,/,66*,5,/,45*
O=C(Nc1ccc(Cc2ccncc2)cc1)c1ccc([N+](=O)[O-])o1,-150,/,/,51*,-22,/,18
COC(=O)c1cccc(/C=N/NC(N)=S)c1O,-17,7,/,49*,54,0,12
COc1ccc(C2=Nn3c(nnc3-c3ccccc3OC)SC2)cc1OC,107*,89*,96*,92*,55,93*,72*
CCOc1ccc(N2Cc3ccccc3C2)cc1,-120,-3,-105,-4,-70,-2,/
COc1ccc(C(=O)N/N=C(\C)c2ccccn2)cc1OC,43,/,/,40*,54,/,99*
COc1ccc2[nH]c(=O)c(CN(Cc3cccnc3)C(=S)NCC3CCCO3)cc2c1 (stereo unspecified),13,10,3,3,-15,4,/
CCN(c1ccccc1)S(=O)(=O)c1ccc(C(=O)Nc2ccncc2)cc1,-29,/,/,/,/,/,/
O=C(O)c1ccc(NC2=C/C(=N/S(=O)(=O)c3ccccc3)c3ccccc3C2=O)cc1,/,5,6,25*,4,-1,-10
Cc1cc(C(=O)COC(=O)C2=COCCO2)c(C)n1-c1cccc(F)c1,-156,/,/,/,/,/,/
CCN1/C(=C/c2ccc3cc(C)ccc3[n+]2CC)Sc2ccccc21,100*,106*,81*,50*,41,102*,70*
FC(F)(F)c1cnc(Sc2nnc(-c3cccs3)n2CC2CCCO2)c(Cl)c1 (stereo unspecified),0,0,0,25*,-47,1,34*
COC(=O)Nc1ccc(S(=O)(=O)N2c3ccccc3CCC2C)cc1 (stereo unspecified),27,41*,61*,48*,31,57*,53*
Cc1cccc(OCCCN2C(=O)C(=O)c3cc(C)ccc32)c1,-20,7,40,44*,-22,4,15
COc1cc(/C=N\NC(=O)CNC(=O)C2COc3ccccc3O2)ccc1O (stereo unspecified),9,6,-1,-1,2,0,/
COc1cc2ncnc(NCc3cccs3)c2cc1OC,-24,8,-7,33*,17,2,32*
O=C(CCC(=O)OCc1ccc([N+](=O)[O-])cc1Cl)Nc1ccccc1,-17,/,/,5,2,/,/
O=C(Nc1cccs1)Nc1ccccc1Cl,-71,3,-26,8,-21,-1,/
Cc1ccc(-c2cnc(C3CC3)o2)cc1S(=O)(=O)Nc1ccccc1,51,/,/,38*,17,/,47*
Brc1ccc(-c2nnc3sc(CN4CCC5(CC4)OCCO5)cn23)cc1,-12,6,-13,3,-23,4,/
SMILES,aSyn 5UTR inh,BaF3 tox,APP transl inh,IEC-6 cytotox,KLF5 inh,Ba/F3 V617F tox,IEC-6 tox confirm
CC(=O)Nc1ccc(/C(C)=N\NC(=O)c2ccc(-c3ccccc3)cc2)cc1,96*,82*,0,26*,-56,88*,-6
O=C(NCc1cccnc1)c1ccc([N+](=O)[O-])o1,-117,-6,7,32*,-17,1,16
O=C(O)c1ccccc1N/N=C/c1cc(Br)cc(Br)c1O,-111,-3,/,-1,-53,2,/
COc1ccc(CCNC(=O)C(=O)NCCC2CCCCN2S(=O)(=O)c2ccccc2)cc1 (stereo unspecified),19,/,/,/,/,/,/
CCN(C(=O)CC(C)C)c1nnc(Cn2nnc3ccccc32)s1,17,11,4,-4,-17,-3,/
Nc1nc2ccccc2n1/N=C/c1cccnc1,-38,2,-18,2,0,-4,/
Cc1cccc(NC2=NC(C)(C)N=C(N)N2)c1,98*,101*,4,77*,20,99*,70*
O=C(c1cc(COc2cccc3cnccc23)on1)N1CCCC(CCCO)C1 (stereo unspecified),-5,/,/,23*,6,/,25*
